Experimental data published in PubChem BioAssay (EPA / NIEHS).
Inconclusive results are not listed. The source made the active and inactive calls. How the source made its calls: active means hit-call score of the fitted dose curve at least 0.9, where 1 is the maximum; inconclusive means response in the unintended direction; inactive means score below 0.9.

test: Tanguay_ZF_120hpf_CFIN_legacy: (Legacy) Oregon State University Tanguay Lab 120 Hour Post-fertilization zebrafish Assay for Caudal Fin Malformation (AID 2283649)
Protocol: Tanguay_ZF_120hpf_legacy is a whole embryo, multiplexed endpoint assay using zebrafish larvae exposed for 120 hours post fertilization on a 96-well plate.Tanguay_ZF_120hpf_CFIN_legacy is one of one assay component(s) measured or calculated from the Tanguay_ZF_120hpf_legacy assay. It is designed to make measurements of zebrafish development as detected with brightfield microscopy of developing zebrafish embryos.Data from the assay component Tanguay_ZF_120hpf_CFIN_legacy was analyzed into 1 assay endpoints. This assay endpoint, Tanguay_ZF_120hpf_CFIN_legacy, was analyzed in the positive analysis fitting direction relative to DMSO as the negative control and baseline of activity. Using a type of morphology reporter, gain-of-signal activity can be used to understand changes in developmentals as they relate to the whole embryo. To generalize the intended target to other relatable targets, this assay endpoint is annotated to the zebrafish development intended target family, where the subfamily is caudal fin morphogenesis.
Zebrafish husbandry: Tropical 5D wild-type adult zebrafish were housed in at an approximate density of 1000 per 100 gallon tank at the Sinnhuber Aquatic Research Laboratory, Oregon State University, Corvallis, OR. Each tank was kept at standard laboratory conditions of 28C on a 14-h light/10-h dark photoperiod in fish water consisting of reverse osmosis water supplemented with a commercially available salt (Instant Ocean). Spawning funnels were placed into the tanks the night prior, and embryos were collected and staged. To increase bioavailability, the chorion was enzymatically removed using pronase (63.6mg/ml, >/= 3.5U/mg, Sigma-Aldrich: P5147) at 4 hours post fertilization (hpf) using a custom automated dechorionator.Chemical exposures: Six hpf dechorionated embryos were placed 1 embryo per well in a 96-well plate prefilled with 90 ul of EM using automated embryo placement systems (AEPS). Ten microliters of each row of dilution plate 2 was added to 2 exposure plates. The final DMSO concentration used was 0.64% (vol/vol). Thirty-two embryos were also exposed to 5uM trimethyltin chloride (positive control). Plates were sealed to prevent evaporation and foil covered to reduce light exposure and kept in a 28C incubator. Embryos were statically exposed until 120 hpf. At 24 hpf, embryos were assessed for photomotor response using a custom photomotor response analysis tool (PRAT) and for developmental toxicity endpoints (MO24: mortality at 24 hpf, DP: developmental progression, SM: spontaneous movement, and NC: notochord distortion). At 120 hpf, locomotor activity was measured using Viewpoint Zebralab and assessed for 18 endpoints. Zebrafish acquisition and analysis program (ZAAP), a custom program designed to inventory, acquire, and manage zebrafish data, was used to collect developmental endpoints as either present or absent (i.e., binary responses were recorded). If mortality occurred for an embryo (at either 24 or 120 hpf), the non-mortality endpoints were not measured.

Structure (SMILES) | outcome | AC50
CN(C)C=O | inactive | –
CC[C@H](C)[C@@H](C(=O)O)n1sc2ccccc2c1=O | inactive | –
Cc1cc(CCN2CCN(c3nsc4ccccc34)CC2)cc2c1NC(=O)CC2(C)C | – | 6.48 µM (active)
CCC(C)(C)C1CCC(O)CC1 (stereo not given) | inactive | –
O=C(O)Cc1cc(I)c(Oc2cc(I)c(O)c(I)c2)c(I)c1 | inactive | –
CC(C)(C)CC(C)(C)c1ccc(O)c(-n2nc3ccccc3n2)c1 | inactive | –
c1ccc2cc3c(ccc4ccccc43)cc2c1 | inactive | –
NC(=O)N1C(=O)C(C(=O)c2cc(Cl)cs2)c2cc(F)c(Cl)cc21 (stereo not given) | inactive | –
CC(C)(C)c1cc(C(C)(C)C)c(O)c(C(C)(C)C)c1 | inactive | –
NC(=O)N(O)[C@@H]1C=C[C@H](Oc2cccc(Oc3ccc(F)cc3)c2)C1 | inactive | –
CCCCC(CC)COC(=O)CCCCC(=O)OCC(CC)CCCC (stereo not given) | inactive | –
Cc1oc(-c2ccccc2)nc1CCOc1ccc(C[C@H](Nc2ccccc2C(=O)c2ccccc2)C(=O)O)cc1 | inactive | –
CCCCC(CC)COC(=O)CCCCC(=O)OCc1ccccc1 (stereo not given) | inactive | –
CN1CCC[C@H]1c1cccnc1 | inactive | –
CCCCCCC(=O)O | inactive | –
c1ccc2c(c1)Cc1ccccc1-2 | inactive | –
CCCCCCCCCCCCN1CCCC1=O | – | 41 µM (active)
Cc1cc(C)c(O)c(C)c1 | inactive | –
CC(C)CCCCCCOC(=O)CCCCC(=O)OCCCCCCC(C)C | inactive | –
CCc1nn(C2CCCCC2)c2cc(C3(C#N)CCC(C(=O)O)CC3)ccc12 (stereo not given) | – | 0.15 µM (active)

Structure (SMILES) | outcome | AC50
CC(C)(C)c1ccc(O)c(C(C)(C)C)c1 | inactive | –
N#C[C@@H]1CC(F)(F)CN1C(=O)CNC1CC2CCC(C1)N2c1ncccn1 (stereo not given in full) | inactive | –
C[C@@H]1C[C@H]2[C@@H]3CCC4=CC(=O)C=C[C@]4(C)[C@@]3(F)[C@@H](O)C[C@]2(C)[C@@]1(O)C(=O)COP(=O)(O)O | inactive | –
c1ccc2c(c1)ccc1ccccc12 | inactive | –
CCCCCCCCCCCCc1ccccc1S(=O)(=O)O | inactive | –
CCCCOCCO | inactive | –
CCCCCCCC(=O)O | inactive | –
CCCCCCCCOC(=O)CCCCCCCCC(=O)OCCCCCCCC | inactive | –
COc1ccc([N+](=O)[O-])cc1N | inactive | –
OC1CCCCC1 | inactive | –
CN1CCN(c2ccccc2/C=C2\SCCN(c3ccc(Cl)c(Cl)c3)C2=O)CC1 | inactive | –
CC[C@H](c1ccc(O)cc1)[C@@H](CC)c1ccc(O)cc1 | inactive | –
Nc1cccc2c(N)cccc12 | inactive | –
C=C(C)C(=O)OCCC(F)(F)C(F)(F)C(F)(F)C(F)(F)C(F)(F)C(F)(F)F | inactive | –
OCCC(F)(F)C(F)(F)C(F)(F)C(F)(F)C(F)(F)C(F)(F)F | inactive | –
CC(=O)NC1(c2cccc(F)c2)CCN(CC[C@@]2(c3ccc(Cl)c(Cl)c3)CN(c3ccccc3)C(=O)CO2)CC1 | inactive | –
COC(=O)CCCCC(=O)OC | inactive | –
C#C[C@]1(O)CC[C@H]2[C@@H]3CCC4=CC(=O)CC[C@@H]4[C@H]3CC[C@@]21C | inactive | –
Oc1cc2ccccc2c2ccccc12 | – | 36.5 µM (active)
OCCC(F)(F)C(F)(F)C(F)(F)C(F)(F)C(F)(F)C(F)(F)C(F)(F)C(F)(F)F | inactive | –
